An excerpt weighted towards active compounds, which were near 4.1% of everything screened.
hcDAF-12 act: activates DAF-12 receptor from parasite H. contortus; hit rate 1.4% among 370,000; activation, % at 6.8 µM; HEK293 hcDAF-12 lit1-tk-luc reporter, luminescence; 0% DMSO, 100% Δ7-dafachronic acid;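 active = activation above the mean of all tested compounds plus 3 SD, cut at about 5.5% in these data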
ssDAF12 agonist: activators of S. stercoralis DAF-12 nuclear receptor. activation, % at 6.8 µM. HEK293 ssDAF-12/GRIP1 lit1-tk-luc reporter, luminescence; % of 3 µM dafachronic acid response. hit rate 1% among 370,000;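 active = activation above the mean over all tested compounds plus 3 SD, cut at about 0.9% in these data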
DAX1 inh-1: inhibits human nuclear receptor DAX1; HEK293 Gal4-DAX1 luciferase reporter, luminescence; inhibition, % at 6.75 µM; hit rate 0.99% among 340,000; AID 504766;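 active = inhibition above the mean over all tested compounds plus 3 SD, cut at about 4.2% in these data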;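 note: inhibition shows as a rise in luminescence from relieved DAX1 repression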
Target sequence (P51843 207-470 limits assumed): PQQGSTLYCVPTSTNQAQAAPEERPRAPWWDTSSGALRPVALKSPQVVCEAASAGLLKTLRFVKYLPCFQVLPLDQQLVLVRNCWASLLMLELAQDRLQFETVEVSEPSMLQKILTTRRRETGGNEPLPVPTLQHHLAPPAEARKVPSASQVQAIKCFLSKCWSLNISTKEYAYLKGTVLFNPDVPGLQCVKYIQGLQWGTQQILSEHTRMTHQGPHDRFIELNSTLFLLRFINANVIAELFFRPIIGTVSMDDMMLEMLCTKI
hgDAF-12 ag: activates the H. glycines DAF-12 receptor ligand-binding domain. HEK293 GAL4-hgDAF12 UAS-luciferase reporter, agonist luminescence; normalized to butyrate control. activation, % at 6.8 µM. hit rate 1.8% among 370,000;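 active = activation above a cutoff set at the mean of all screened compounds plus 3 SD, cut at about 10% in these data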
DAX1 inh-2: blocks DAX1 repression of SF-1 activated StAR promoter; HEK293T StAR-luciferase reporter, SF-1/DAX-1 repression relief; inhibition, % at 6.8 µM; hit rate 1.1% among 370,000; AID 652010;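 active = inhibition above the mean over all tested compounds plus 3 SD, cut at about 3.6% in these data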;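 note: higher inhibition means more luminescence from relief of DAX-1 repression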
hgDAF12 ag: confirmation of H. glycines DAF-12 agonists. AID 743050. shares compounds with hgDAF-12 ag. hit rate 80% among 3,300. HEK293 GAL4-hgDAF12 luciferase reporter, agonist mode; percent of butyrate response. activation, % at 6.8 µM;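 active = mean activation over triplicate wells above the hit cutoff derived from the earlier primary screen, cut at about 11% in these data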
LXRb DAF12 ctr: activates human LXR-beta, counter-screen for DAF-12 agonists | activation, % at 6.8 µM | 3,300 tested, under 10 active | AID 743051 | shares compounds with hgDAF-12 ag | HEK293 Gal4-LXR luciferase reporter, 24 h;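 active = mean activation of the triplicate above a set limit carried over from the primary screen, none filed active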
Target sequence (P55055 whole entry, looked up, the tested form may be a part): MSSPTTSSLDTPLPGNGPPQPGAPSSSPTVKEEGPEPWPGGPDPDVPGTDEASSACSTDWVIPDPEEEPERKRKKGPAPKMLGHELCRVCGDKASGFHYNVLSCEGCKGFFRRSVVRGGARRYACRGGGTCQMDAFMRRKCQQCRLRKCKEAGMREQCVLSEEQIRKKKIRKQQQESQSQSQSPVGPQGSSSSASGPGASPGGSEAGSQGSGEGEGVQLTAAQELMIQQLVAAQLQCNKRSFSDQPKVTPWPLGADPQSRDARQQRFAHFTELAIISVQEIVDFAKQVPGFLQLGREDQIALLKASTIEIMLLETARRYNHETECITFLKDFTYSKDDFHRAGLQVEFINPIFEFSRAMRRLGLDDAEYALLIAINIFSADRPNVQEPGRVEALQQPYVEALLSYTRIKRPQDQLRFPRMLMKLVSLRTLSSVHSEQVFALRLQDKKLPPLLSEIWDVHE
Each line names hits and unclear results; the compound was inactive in the other large screens (follow-up assays come after a bar, where shown).

Oc1ccccc1-c1nnc(COc2ccccc2)o1	hgDAF-12 ag 14 | hgDAF12 ag inactive | LXRb DAF12 ctr inactive
CC(=O)Nc1cccc(OCC(=O)Nc2ccccc2)c1	none
O=C(O)c1ccc(N=NN2CCCC2)cc1	none
CCC(N=c1cc(-c2ccc(OC)cc2)oc2ccc(C)cc12)C(=O)O (stereo not given)	hgDAF-12 ag 14.3, DAX1 inh-2 3.9 | hgDAF12 ag 13.4 | LXRb DAF12 ctr inactive
CCN(/C=N/c1sc2c(c1C#N)CCCCC2)CC	hcDAF-12 act 6.1, hgDAF-12 ag 14 | hgDAF12 ag 13 | LXRb DAF12 ctr inactive
C=CCn1c(SCC(=O)O)nnc1-c1ccco1	none (no result: DAX1 inh-1)
COc1ccc(CN(CC#Cc2ccccc2)Cc2ccccc2)c(OC)c1	none (no result: DAX1 inh-1)
O=C(Nc1ccc2oc(-c3ccccc3)nc2c1)c1ccco1	ssDAF12 agonist 1.0, hgDAF-12 ag 15 | hgDAF12 ag 12 | LXRb DAF12 ctr inactive
Cc1cccnc1N=O	none (no result: DAX1 inh-1)
C=CCOC(=O)N[C@@H](c1cccc(OC)c1)[C@@H](C)/C=C/CC(=O)O	none (no result: DAX1 inh-1)
CC(Sc1nnc(-c2ccccc2F)o1)C(=O)Nc1ccc(N2CCOCC2)cc1 (stereo not given)	none
Cc1cc2nc(-c3ccc(F)cc3)c(Cc3ccccc3)n2c(C)c1Br	none (no result: DAX1 inh-1)
C=CCNc1ccc2c(c1)OC[C@H](Cc1ccccc1)NS2(=O)=O	none (no result: DAX1 inh-1)
C/C(N)=C(/C#N)C(=O)CSc1nnc(-c2ccc3c(c2)OCO3)o1	hcDAF-12 act 6.0, ssDAF12 agonist 1.0, hgDAF-12 ag 19, DAX1 inh-2 5.9 | hgDAF12 ag 12 | LXRb DAF12 ctr inactive
O=C(Nc1ccccc1)c1cc(C2CCCN(C(=O)c3cccs3)C2)on1 (stereo not given)	hgDAF-12 ag 14 (no result: DAX1 inh-1) | hgDAF12 ag 13 | LXRb DAF12 ctr inactive
O=C(COc1ccccc1Br)Nc1ccc2c(c1)OCCCO2	hgDAF-12 ag 15 | hgDAF12 ag 14 | LXRb DAF12 ctr inactive
O=C(NC1=NCCS1)c1cccc(F)c1	none (no result: DAX1 inh-1)
O=c1cc(-c2ccccc2)oc2ccc(O)cc12	DAX1 inh-1 7.8, hgDAF-12 ag 16.7 | hgDAF12 ag 13.9 | LXRb DAF12 ctr inactive
CCC(C(=O)NCCCN1CCN(C)CC1)n1nc(C)c2sc3ccccc3c2c1=O (stereo not given)	none
COc1cccc2cc(-c3ccccc3)c(=O)oc12	hcDAF-12 act 5.8, hgDAF-12 ag 16.0 | hgDAF12 ag 14.0 | LXRb DAF12 ctr inactive
COc1cccc2c1C(=O)O/C2=C/c1ccc2c(c1)OCO2	ssDAF12 agonist 1.2, hgDAF-12 ag 16 | hgDAF12 ag 14 | LXRb DAF12 ctr inactive
Cn1cc(Br)c(C(=O)NNC(=O)c2ccc(Br)cc2)n1	hgDAF-12 ag 13.9 | hgDAF12 ag inactive | LXRb DAF12 ctr inactive
Cc1ccc(C(=O)Nc2nnc(-c3ccc(C(C)(C)C)cc3)s2)cc1	none
Cc1ccc2nc(-c3ccc(NC(=O)CSc4nnc(-c5cccc(Cl)c5)n4Cc4ccco4)cc3)sc2c1	hcDAF-12 act 6.3, hgDAF-12 ag 20.5 (no result: DAX1 inh-1) | hgDAF12 ag 16.5 | LXRb DAF12 ctr inactive
O=C1CCC(/C=C/c2ccccc2)=NN1	none
Brc1ccc(-c2csc(N3CCCCCC3)n2)cc1	none
Cc1ccc(Nc2cc(-n3cccn3)ncn2)c(C)c1	hgDAF-12 ag 15 | hgDAF12 ag 12 | LXRb DAF12 ctr inactive
CN1CCN(/C=N/c2sc3c(c2C#N)CCCCC3)CC1	hcDAF-12 act 6.4, DAX1 inh-1 6.8, hgDAF-12 ag 19 | hgDAF12 ag 19 | LXRb DAF12 ctr inactive
COc1ccc(CSc2nnnn2-c2ccccc2)cc1	none
O=c1[nH]c2ccccc2nc1-c1ccccc1	hgDAF-12 ag 16 | hgDAF12 ag inactive | LXRb DAF12 ctr inactive
O=C(NCCc1c[nH]c2ccccc12)c1ccc2c(c1)ncn2C1CCCCC1	none (no result: DAX1 inh-1)
COC(=O)[C@]12C[C@H](CC(=O)N3CCCC3)C(=O)N(Cc3ccccc3)C1=C[C@H](C(C)C)O[C@@H]2C1CC1	none (no result: DAX1 inh-1)
COc1cccc(OC)c1C(=O)NC(=S)Nc1ccc2c(c1)Cc1ccccc1-2	none
COC(=O)C1=C(C)N(Cc2ccc(F)cc2)C(=S)NC1c1cccc(Br)c1 (stereo not given)	none (no result: DAX1 inh-1)
Cc1ccc(-n2c(C)nn(CCOc3ccccc3)c2=O)cc1	hgDAF-12 ag 13 | hgDAF12 ag inactive | LXRb DAF12 ctr inactive
CCC(=O)Nc1ccc(NC(=O)c2ccco2)c(OC)c1	none
COc1ccc(/C=N\NC(=O)Cc2cccs2)c(OC)c1OC	none (no result: DAX1 inh-1)
Fc1ccc(-c2cnn3c(-c4ccncc4)ccnc23)cc1	hgDAF-12 ag 15.6 | hgDAF12 ag 17.9 | LXRb DAF12 ctr inactive
COc1ccc2nc(NC(=O)c3cccnc3SC)sc2c1	hgDAF-12 ag 17.5 | hgDAF12 ag 13.6 | LXRb DAF12 ctr inactive
COc1cccc(-c2cc(C(=O)N3CCc4ccccc4C3)no2)c1	none
CC1(C)CC(=O)C2=C(C1)Nc1cc3c(cc1C2c1ccc(F)cc1)OCO3 (stereo not given)	none
O=C(Nc1ccc(F)c(Cl)c1)c1nsc(Cl)c1Cl	hgDAF-12 ag 13.5 | hgDAF12 ag 15.8 | LXRb DAF12 ctr inactive
COC(=O)C1=C(C)N(C)C(=NCc2ccc3c(c2)OCO3)NC1c1ccc(Cl)cc1 (stereo not given)	none (no result: DAX1 inh-1)
O=C(Nc1ccc2c(c1)CCC2)c1cnccn1	hgDAF-12 ag 16.6, DAX1 inh-2 4.4 | hgDAF12 ag 15.0 | LXRb DAF12 ctr inactive
O=C(NC(=S)Nc1ccccc1)c1cccs1	DAX1 inh-1 4.5, hgDAF-12 ag 15.3 | hgDAF12 ag 17.3 | LXRb DAF12 ctr inactive
O=C(Nc1ccc2oc(-c3ccccc3)nc2c1)C1CCCO1 (stereo not given)	ssDAF12 agonist 1.2, hgDAF-12 ag 28 | hgDAF12 ag 15 | LXRb DAF12 ctr inactive
O=C(Nc1ccccc1Br)c1ccc2nccnc2c1	hgDAF-12 ag 14.8 | hgDAF12 ag 10.5 | LXRb DAF12 ctr inactive
Cc1ccc(N=c2oc3cc(O)ccc3cc2C(N)=O)cc1	hgDAF-12 ag 18 | hgDAF12 ag inactive | LXRb DAF12 ctr inactive
O=C(NCC(=O)N1CCCC1)c1cccs1	none
O=C(COc1cc(Cl)c(Cl)cc1Cl)Nc1cccc(O)c1	hgDAF-12 ag 17 | hgDAF12 ag 18 | LXRb DAF12 ctr inactive
